The campaign covered roughly 5,500 compounds. About 2,000 (36%) were called active. Inconclusive results (about 18%) are left out. No stated cut-off is given here; in the data, active means normalized growth mostly below about 0.91 (no sharp cut-off); inconclusive means no clear call, values can overlap the other calls; inactive means mostly above about 0.92. The list shows a part of the results.
Assay: chemical genetic growth profiling, strain panel (AID 1159580);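 further: tested at 20 µM; growth read once vehicle control cultures reached saturation at 30 °C; 1 = growth at the plate median or of vehicle wells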
Details: growth OD
[1] = S. cerevisiae deletion strains, locus YAR019C, strain CDC15, stronger effect = lower value
[2] = S. cerevisiae deletion strains, locus YBL105C, strain PKC1, stronger effect = lower value
[3] = S. cerevisiae deletion strains, locus YBR135W, strain CKS1, stronger effect = lower value
[4] = S. cerevisiae deletion strains, locus YBR136W, strain MEC1, stronger effect = lower value
[5] = S. cerevisiae deletion strains, locus YBR160W, strain CDC28, stronger effect = lower value
[6] = S. cerevisiae deletion strains, locus YDL017W, strain CDC7, stronger effect = lower value
[7] = S. cerevisiae deletion strains, locus YDL028C, strain MPS1, stronger effect = lower value
[8] = S. cerevisiae deletion strains, locus YDL101C, strain DUN1, stronger effect = lower value
[9] = S. cerevisiae deletion strains, locus YDL108W, strain KIN28, stronger effect = lower value
[10] = S. cerevisiae deletion strains, locus YDL132W, strain cdc53, stronger effect = lower value
[11] = S. cerevisiae deletion strains, locus YDL214C, strain PRR2, stronger effect = lower value
[12] = S. cerevisiae deletion strains, locus YDR052C, strain DBF4, stronger effect = lower value
[13] = S. cerevisiae deletion strains, locus YDR054C, strain cdc34, stronger effect = lower value
[14] = S. cerevisiae deletion strains, locus YDR226W, strain ADK1, stronger effect = lower value
[15] = S. cerevisiae deletion strains, locus YDR477W, strain SNF1, stronger effect = lower value
[16] = S. cerevisiae deletion strains, locus YER123W, strain YCK3, stronger effect = lower value
[17] = S. cerevisiae deletion strains, locus YER133W, strain GLC7, stronger effect = lower value
[18] = S. cerevisiae deletion strains, locus YFL009W, strain cdc4, stronger effect = lower value
[19] = S. cerevisiae deletion strains, locus YFL029C, strain CAK1, stronger effect = lower value
[20] = S. cerevisiae deletion strains, locus YFR003C, strain YPI1, stronger effect = lower value
[21] = S. cerevisiae deletion strains, locus YFR019W, strain FAB1, stronger effect = lower value
[22] = S. cerevisiae deletion strains, locus YFR028C, strain CDC14, stronger effect = lower value
[23] = S. cerevisiae deletion strains, locus YGR040W, strain KSS1, stronger effect = lower value
[24] = S. cerevisiae deletion strains, locus YGR052W, strain FMP48, stronger effect = lower value
[25] = S. cerevisiae deletion strains, locus YGR092W, strain DBF2, stronger effect = lower value
[26] = S. cerevisiae deletion strains, locus YHR030C, strain SLT2, stronger effect = lower value
[27] = S. cerevisiae deletion strains, locus YHR079C, strain IRE1, stronger effect = lower value
[28] = S. cerevisiae deletion strains, locus YHR082C, strain KSP1, stronger effect = lower value
[29] = S. cerevisiae deletion strains, locus YHR205W, strain SCH9, stronger effect = lower value
[30] = S. cerevisiae deletion strains, locus YIL147C, strain SLN1, stronger effect = lower value
[31] = S. cerevisiae deletion strains, locus YJL095W, strain BCK1, stronger effect = lower value
[32] = S. cerevisiae deletion strains, locus YJL128C, strain PBS2, stronger effect = lower value
[33] = S. cerevisiae deletion strains, locus YJL157C, strain FAR1, stronger effect = lower value
[34] = S. cerevisiae deletion strains, locus YJR016C, strain ILV3, stronger effect = lower value
[35] = S. cerevisiae deletion strains, locus YJR066W, strain TOR1 (second series), stronger effect = lower value
[36] = S. cerevisiae deletion strains, locus YJR066W, strain TOR1, stronger effect = lower value
[37] = S. cerevisiae deletion strains, locus YKL048C, strain ELM1, stronger effect = lower value
[38] = S. cerevisiae deletion strains, locus YKL067W, strain YNK1, stronger effect = lower value
[39] = S. cerevisiae deletion strains, locus YKL101W, strain HSL1, stronger effect = lower value
[40] = S. cerevisiae deletion strains, locus YKL193C, strain SDS22, stronger effect = lower value
[41] = S. cerevisiae deletion strains, locus YKL203C, strain TOR2, stronger effect = lower value
[42] = S. cerevisiae deletion strains, locus YLR113W, strain HOG1, stronger effect = lower value
[43] = S. cerevisiae deletion strains, locus YLR133W, strain CKI1, stronger effect = lower value
[44] = S. cerevisiae deletion strains, locus YLR403W, strain SFP1, stronger effect = lower value
[45] = S. cerevisiae deletion strains, locus YML070W, strain DAK1, stronger effect = lower value
[46] = S. cerevisiae deletion strains, locus YMR001C, strain CDC5, stronger effect = lower value
[47] = S. cerevisiae deletion strains, locus YMR205C, strain PFK2 (second series), stronger effect = lower value
[48] = S. cerevisiae deletion strains, locus YMR277W, strain FCP1, stronger effect = lower value
[49] = S. cerevisiae deletion strains, locus YNL006W, strain LST8, stronger effect = lower value
[50] = S. cerevisiae deletion strains, locus YNL020C, strain ARK1, stronger effect = lower value
[51] = S. cerevisiae deletion strains, locus YNL161W, strain CBK1, stronger effect = lower value
[52] = S. cerevisiae deletion strains, locus YNL183C, strain NPR1, stronger effect = lower value
[53] = S. cerevisiae deletion strains, locus YNL207W, strain RIO2, stronger effect = lower value
[54] = S. cerevisiae deletion strains, locus YNL222W, strain SSU72, stronger effect = lower value
[55] = S. cerevisiae deletion strains, locus YNL307C, strain MCK1 (second series), stronger effect = lower value
[56] = S. cerevisiae deletion strains, locus YOL078W, strain AVO1, stronger effect = lower value
[57] = S. cerevisiae deletion strains, locus YOL136C, strain PFK27, stronger effect = lower value
[58] = S. cerevisiae deletion strains, locus YOR061W, strain CKA2, stronger effect = lower value
[59] = S. cerevisiae deletion strains, locus YOR119C, strain RIO1, stronger effect = lower value
[60] = S. cerevisiae deletion strains, locus YOR231W, strain MKK1, stronger effect = lower value
[61] = S. cerevisiae deletion strains, locus YOR329C, strain SCD5, stronger effect = lower value
[62] = S. cerevisiae deletion strains, locus YPL031C, strain PHO85, stronger effect = lower value
[63] = S. cerevisiae deletion strains, locus YPL153C, strain RAD53, stronger effect = lower value
[64] = S. cerevisiae deletion strains, locus YPL204W, strain HRR25, stronger effect = lower value
[65] = S. cerevisiae deletion strains, locus YPL209C, strain IPL1, stronger effect = lower value
[66] = S. cerevisiae deletion strains, locus YPL256C, strain CLN2, stronger effect = lower value
[67] = S. cerevisiae deletion strains, locus YPR025C, strain CCL1, stronger effect = lower value
[68] = S. cerevisiae deletion strains, locus YPR106W, strain ISR1, stronger effect = lower value
[69] = S. cerevisiae deletion strains, locus YPR111W, strain DBF20, stronger effect = lower value
[70] = S. cerevisiae deletion strains, strain NNK1, stronger effect = lower value
[71] = S. cerevisiae deletion strains, strain TSCII, stronger effect = lower value

Measured: normalized growth

O=C1/C(=C/c2ccc(C(F)(F)F)cc2)COc2ccccc21
active: [26] 0.824 | [42] 0.823 | [66] 0.852
inactive: [1] 0.937 | [2] 0.924 | [3] 0.92 | [4] 0.924 | [5] 0.926 | [6] 0.926 | [7] 0.925 | [8] 0.946 | [9] 0.923 | [10] 0.934 | [11] 0.936 | [12] 0.931 | [13] 0.931 | [14] 0.925 | [15] 0.914 | [16] 0.886 | [17] 0.913 | [18] 0.926 | [19] 0.927 | [20] 0.93 | [21] 0.953 | [22] 0.961 | [23] 0.894 | [24] 0.953 | [25] 0.719 | [27] 0.888 | [28] 0.85 | [29] 0.784 | [30] 0.917 | [31] 0.901 | [32] 0.896 | [33] 0.92 | [34] 0.929 | [35] 0.976 | [36] 0.817 | [37] 0.897 | [38] 0.938 | [39] 0.906 | [40] 0.93 | [41] 0.921 | [43] 0.916 | [44] 0.846 | [45] 0.922 | [46] 0.918 | [47] 0.889 | [48] 0.933 | [49] 0.948 | [50] 0.881 | [51] 0.936 | [52] 0.88 | [53] 0.925 | [54] 0.938 | [55] 0.861 | [56] 0.931 | [57] 0.913 | [58] 0.879 | [59] 0.868 | [60] 0.916 | [61] 0.931 | [62] 0.897 | [63] 0.93 | [64] 0.921 | [65] 0.932 | [67] 0.925 | [68] 0.959 | [69] 0.946 | [70] 0.91 | [71] 0.932

O=C1/C(=C/c2ccc(Cl)cc2)COc2ccc(F)cc21
active: [26] 0.305 | S. cerevisiae deletion strains, locus YLR039C, strain RIC1, stronger effect = lower value 0.472 | S. cerevisiae deletion strains, locus YLR085C, strain ARP6, stronger effect = lower value 0.431 | S. cerevisiae deletion strains, locus YLR262C, strain YPT6, stronger effect = lower value 0.528 | S. cerevisiae deletion strains, locus YNL298W, strain CLA4 (second series), stronger effect = lower value 0.83 | S. cerevisiae deletion strains, locus YNR030W, strain Alg12, stronger effect = lower value 0.829 | S. cerevisiae deletion strains, locus YPL241C, strain CIN2, stronger effect = lower value 0.704 | S. cerevisiae deletion strains, locus YPR135W, strain CTF4, stronger effect = lower value 0.405
inactive: S. cerevisiae deletion strains, locus YAL013W, strain DEP1, stronger effect = lower value 0.956 | S. cerevisiae deletion strains, locus YBR229C, strain ROT2, stronger effect = lower value 0.978 | [8] 1.01 | S. cerevisiae deletion strains, locus YDR150W, strain NUM1, stronger effect = lower value 1.01 | S. cerevisiae deletion strains, locus YEL061C, strain CIN8, stronger effect = lower value 0.934 | S. cerevisiae deletion strains, locus YGR078C, strain PAC10, stronger effect = lower value 0.972 | S. cerevisiae deletion strains, locus YGR229C, strain SMI1, stronger effect = lower value 0.951 | S. cerevisiae deletion strains, locus YHR087W, strain rtc3, stronger effect = lower value 0.96 | S. cerevisiae deletion strains, locus YJR043C, strain POL32, stronger effect = lower value 0.977 | S. cerevisiae deletion strains, locus YJR075W, strain HOC1, stronger effect = lower value 0.98 | S. cerevisiae deletion strains, locus YLR058C, strain SHM2 (second series), stronger effect = lower value 0.959 | S. cerevisiae deletion strains, locus YML094W, strain GIM5, stronger effect = lower value 0.941 | S. cerevisiae deletion strains, locus YMR219W, strain ESC1, stronger effect = lower value 0.963 | S. cerevisiae deletion strains, locus YMR263W, strain SAP30, stronger effect = lower value 0.942 | S. cerevisiae deletion strains, locus YNL153C, strain GIM3, stronger effect = lower value 0.986 | S. cerevisiae deletion strains, locus YNL322C, strain KRE1, stronger effect = lower value 0.959 | S. cerevisiae deletion strains, locus YPL055C, strain LGE1, stronger effect = lower value 0.963 | S. cerevisiae strains, strain wild type, stronger effect = lower value 0.967

O=C1/C(=C/c2cccs2)COc2ccccc21
inactive: [1] 0.903 | [3] 0.913 | [4] 0.899 | [5] 0.908 | [6] 0.911 | [7] 0.9 | [9] 0.901 | [10] 0.902 | [11] 0.793 | [12] 0.93 | [13] 0.88 | [14] 0.901 | [15] 0.779 | [16] 0.73 | [17] 0.765 | [18] 0.901 | [19] 0.897 | [20] 0.906 | [21] 0.884 | [22] 0.901 | [23] 0.766 | [24] 0.767 | [25] 0.684 | [27] 0.871 | [28] 0.735 | [29] 0.783 | [31] 0.832 | [32] 0.873 | [33] 0.789 | [34] 0.9 | [36] 0.762 | [37] 0.873 | [38] 0.831 | [39] 0.829 | [40] 0.901 | [41] 0.853 | [43] 0.86 | [44] 0.796 | [45] 0.802 | [46] 0.895 | [47] 0.831 | [48] 0.909 | [49] 0.916 | [50] 0.839 | [51] 0.906 | [52] 0.763 | [53] 0.9 | [54] 0.91 | [55] 0.803 | [56] 0.906 | [57] 0.816 | [58] 0.813 | [59] 0.833 | [60] 0.82 | [62] 0.756 | [63] 0.777 | [64] 0.786 | [67] 0.911 | [68] 0.901 | [69] 0.907 | [70] 0.906 | [71] 0.895
active: [2] 0.899 | [8] 0.908 | [26] 0.778 | [30] 0.891 | [35] 0.603 | [42] 0.667 | [61] 0.9 | [65] 0.894 | [66] 0.802

CC1(C)c2ccccc2N(CCC(N)=O)C12C=Cc1c(ccc3ccccc13)O2 (centres undefined)
inactive: [1] 0.972 | [2] 0.968 | [3] 0.97 | [4] 0.95 | [5] 0.971 | [6] 0.965 | [7] 0.969 | [8] 0.955 | [9] 0.944 | [10] 0.964 | [11] 0.901 | [12] 0.97 | [13] 0.956 | [14] 0.973 | [15] 0.939 | [16] 0.865 | [17] 0.927 | [18] 0.979 | [19] 0.964 | [20] 0.959 | [21] 0.943 | [22] 0.981 | [23] 0.92 | [24] 0.968 | [25] 0.906 | [26] 1.04 | [27] 0.973 | [28] 0.97 | [29] 0.956 | [30] 0.971 | [31] 0.975 | [32] 0.907 | [33] 0.896 | [34] 0.969 | [35] 0.891 | [36] 0.962 | [37] 0.912 | [38] 0.918 | [39] 0.908 | [40] 0.959 | [41] 0.985 | [42] 0.919 | [43] 0.944 | [44] 0.915 | [45] 0.883 | [46] 0.966 | [47] 0.926 | [48] 0.968 | [49] 0.986 | [50] 0.915 | [51] 0.966 | [52] 0.989 | [53] 0.96 | [54] 0.962 | [55] 0.922 | [56] 0.96 | [57] 0.907 | [58] 0.889 | [59] 0.968 | [60] 0.95 | [61] 0.971 | [62] 0.921 | [63] 0.931 | [64] 0.937 | [65] 0.966 | [66] 0.925 | [67] 0.973 | [68] 0.957 | [69] 0.963 | [70] 0.944 | [71] 0.97

From PubChem BioAssay AID1159580 (chemical genetic matrix, 2015)
